These results are taken from PubChem BioAssay.

Activity calls are given as the source filed them.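 The calls were made as follows: active = compounds whose cell count with miR-34 switched on is under 0.7 times the count with it off; inactive = the rest.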

The test in a line: viability loss with induced miR-34 in A549 – imaging, A549 dox-inducible miR-34, nuclei and caspase counts, primary screen (AID 1347080). Also: test concentration not given here. Conditions: A549 miR-34 inducible, Hoechst nuclei count, 48 h; stronger effect = lower value.
On to `CCCCCCC(=O)O[C@H]1CC[C@H]2[C@@H]3C=CC4=CC(=O)CC[C@]4(C)[C@H]3CC[C@]12C`, for which the fold change was 0.948 (inactive).

With `CC(C)[C@]1(O)[C@@H](OC(=O)c2ccc[nH]2)[C@@]2(O)[C@@]3(C)C[C@]4(O)O[C@@]5([C@H](O)[C@@H](C)CC[C@]35O)[C@@]2(O)C41C`, the fold change was 0.925 (inactive).

On to `O=C(CCC/C=C\C[C@@H]1[C@@H](/C=C/[C@@H](O)COc2cccc(C(F)(F)F)c2)[C@H](O)C[C@@H]1O)NC(CO)CO`, for which the fold change was 0.98 (inactive).

`CCCC[C@@H](C)[C@@H](OC(=O)C[C@@H](CC(=O)O)C(=O)O)[C@H](C[C@@H](C)C[C@H](O)CCCC[C@@H](O)C[C@H](O)[C@H](C)N)OC(=O)C[C@H](CC(=O)O)C(=O)O`: the fold change was 0.911 (inactive).

`CN1C(=O)[C@]23CC4=CC=C[C@H](O)[C@H]4N2C(=O)[C@@]1(CO)SS3`: the fold change was 0.901 (inactive).

Turning to `CC1OC(=O)C(C(C)C)NC(=O)C(C(C)C)OC(=O)C(C(C)C)NC(=O)C(C)OC(=O)C(C(C)C)NC(=O)C(C(C)C)OC(=O)C(C(C)C)NC(=O)C(C)OC(=O)C(C(C)C)NC(=O)C(C(C)C)OC(=O)C(C(C)C)NC1=O` (centres undefined), the fold change was 0.784 (inactive).

For `CCCCCCC(=O)O[C@H]1CC[C@H]2[C@@H]3CC(=O)C4=CC(=O)CC[C@]4(C)[C@H]3CC[C@]12C`, the fold change was 0.899 (inactive).

Regarding `C[C@]12CCC3c4ccc(OC(=O)N(CCCl)CCCl)cc4CCC3C1CC[C@@H]2O` (some centres undefined), the fold change was 1.19 (inactive).

In the case of `O[C@H]1[C@H]2[C@H](O)CCCN2C[C@H]1O`, the fold change is 0.852 (inactive).
